Data reported in PubChem BioAssay (EPA / NIEHS).
Active and inactive are the calls of the source. How the source made its calls: active means hit-call score of the fitted dose curve at least 0.9, where 1 is the maximum; inactive means score below 0.9.

Biological target: Nuclear respiratory factor 1 (Homo sapiens) (UniProt Q16656)
Assay: ATG_NRF1_CIS: Attagene CIS-FACTORIAL HepG2 Assay for human Nuclear Respiratory Factor 1 (NRF1) Orphan Gene (AID 2282987)
Conditions: HepG2 NRF1 cis-element reporter, Attagene multiplex; actives raise or lower the signal
Description: ATG_CIS is a cell-based, multiplexed-readout assay that uses HepG2, a human liver cell line, with measurements taken at 24 hours after chemical dosing in a 24-well plate.ATG_NRF1_CIS is one of 52 assay component(s) measured or calculated from the ATG_CIS assay. It is designed to make measurements of mRNA induction, a form of inducible reporter, as detected with fluorescence intensity signals by Reverse transcription polymerase chain reaction (RT-PCR) and Capillary electrophoresis technology.Data from the assay component ATG_NRF1_CIS was analyzed into 1 assay endpoint. This assay endpoint, ATG_NRF1_CIS, was analyzed with bidirectional fitting relative to DMSO as the negative control and baseline of activity. Using a type of inducible reporter, measures of mRNA for gain or loss-of-signal activity can be used to understand the reporter gene at the transcription factor-level as they relate to the gene NRF1. Furthermore, this assay endpoint can be referred to as a primary readout, because this assay has produced multiple assay endpoints where this one serves a reporter gene function. To generalize the intended target to other relatable targets, this assay endpoint is annotated to the dna binding intended target family, where the subfamily is nuclear respiratory factors.
Human liver HepG2 cells are transiently transfected with multiple reporter transcription units (MRTUs) in 6-well plates using FuGene 6 reagent (Roche; 3 ml FuGene/1 mg DNA). The MRTU constructs are regulated by a cis-regulating element (promoter). […] A major difference between the CIS and TRANS system is that in CIS activities of endogenous TFs are measured, whereas the TRANS assay evaluates changes in activities of exogenous, chimeric NR-Gal4 proteins. […] At the end of 24 hour incubation, total RNA was isolated using TriZol reagent (Invitrogen). The isolated RNA is then reverse-transcribed using oligo(dT) primer and Mo-MLV reverse transcriptase (Invitrogen) with DNAse I (Ambion) treatment for 30 min. The one-tenth of the produced cDNA was amplified by PCR using Taq DNA polymerase (Invitrogen) and two reporter sequence-specific primers. The PCR products were fluorescently labeled by primer extension with 6-arboxyfluorescein (6-FAM) 5'-labeled reporter sequence-specific primer (2 min at 95 C, 20 s at 68 C and 10 min at 72 C) and these products were digested with 5U of HpaI (New England Biolabs) for 2h at 37 C. The fragments were purified using Qiaquick PCR columns (Qiagen), analyzed on an ABI 3130xL genetic analyzer (Applied Biosystems) with peak positions identified by using a set of X-rhodamine (ROX)-labeled MapMarker1000 molecular weight standards (BioVentures). The raw capillary electrophoresis data was processed using Attagraph software (Attagene).

Sequence of Nuclear respiratory factor 1 (Homo sapiens) (Q16656 whole entry, looked up): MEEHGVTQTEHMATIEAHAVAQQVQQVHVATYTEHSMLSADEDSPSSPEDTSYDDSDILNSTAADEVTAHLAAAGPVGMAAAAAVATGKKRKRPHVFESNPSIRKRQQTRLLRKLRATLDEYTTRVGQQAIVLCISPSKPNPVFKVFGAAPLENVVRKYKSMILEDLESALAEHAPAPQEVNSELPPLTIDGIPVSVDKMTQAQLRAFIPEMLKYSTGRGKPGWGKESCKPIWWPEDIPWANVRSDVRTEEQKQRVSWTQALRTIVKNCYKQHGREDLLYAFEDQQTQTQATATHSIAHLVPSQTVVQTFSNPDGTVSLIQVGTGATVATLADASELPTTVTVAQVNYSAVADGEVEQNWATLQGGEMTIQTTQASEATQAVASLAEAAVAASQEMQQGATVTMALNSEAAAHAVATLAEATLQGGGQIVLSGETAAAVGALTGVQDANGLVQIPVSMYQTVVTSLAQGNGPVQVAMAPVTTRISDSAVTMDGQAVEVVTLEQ

outcome, inactive:
C=CC(C)(CCC=C(C)C)OC(=O)C(C)C (stereo not given), Cc1cc(C)c(C(=O)O)c(C)c1, CCCCC/C=C\CCC=O, OCCCS, O=C(O)c1ccccc1Nc1cccc(C(F)(F)F)c1, Clc1nc2ccccc2s1, C=C[C@](C)(O)CC[C@@H]1[C@@]2(C)CCCC(C)(C)[C@@H]2CC[C@@]1(C)O, CCCC(C)CCC(C)=O (stereo not given), COCc1c(C(C)C)nc(C(C)C)c(/C=C/[C@@H](O)C[C@@H](O)CC(=O)O)c1-c1ccc(F)cc1, CC(C)CCCCCOC(=O)CCS, O=c1c2ccccc2oc2ccccc12, O=CN1CCCCC1, CC(=O)Nc1nnc(S(N)(=O)=O)s1, COc1ccc(C(Cl)=C(c2ccc(OC)cc2)c2ccc(OC)cc2)cc1, CC1=CC[C@H](C(C)C)C=C1, O=[N+]([O-])C1(Br)COCOC1, O=c1cc[nH]c(=S)[nH]1, C=C1[C@H]2CC[C@@H]3[C@H]2C(C)(C)CCC[C@]13C, Nc1ccc(N)c(Cl)c1, O=S(=O)(O)c1cc(S(=O)(=O)O)c2ccc3c(S(=O)(=O)O)cc(S(=O)(=O)O)c4ccc1c2c43, O=C(O)Cc1c(Cl)ccc(Cl)c1Cl, CC(=O)NS(=O)(=O)c1ccc(N)cc1, CCCCCCCCCCc1ccccc1, C=C(C)c1cccc(C(C)(C)N=C=O)c1, Cc1cnc(NC(=O)C2=C(O)c3ccccc3S(=O)(=O)N2C)s1, CCC(C)OC(=O)c1ccc(O)cc1 (stereo not given), CN1C(=O)N(C)C(O)C1O (stereo not given), C[Si](C)O[Si](C)(C)O[Si](C)(C)O[Si](C)C, CN(C)c1ccc(N=Nc2ccccc2C(=O)O)cc1, CC(C)(C)c1ccc(N)cc1, Cc1cc(=O)n(-c2ccccc2)n1C, CC(=O)C=CC1C(C)=CCC(C)C1(C)C (stereo not given), Cc1cc(C)c(C)cc1C, CCN(CC)c1ccc(C(=O)c2ccccc2C(=O)O)c(O)c1, CCCC(=O)OCc1ccccc1, CCCCCCCCO[C@@H]1O[C@H](CO)[C@@H](O)[C@H](O)[C@H]1O, C=C[Si](OC(C)=O)(OC(C)=O)OC(C)=O, CCCCC(CC)COC(=O)c1ccccc1 (stereo not given), O=[N+]([O-])c1ccc(CO)cc1, CC(C)C(=O)C(C)C
